The source of these data is PubChem BioAssay (EPA / NIEHS).

Read-out in assay [1]: Interleukin-1 alpha (IL1a), IL1A (gene 3552)
Nature of the assay: BSK_KF3CT_IL1a: BioMAP Diversity Plus: KF3CT Assay for Interleukin-1 alpha (IL1a) Biomarker Activity (AID 2283070). The settings on record: primary human keratinocytes with fibroblasts; actives raise or lower the signal. In short, it runs like this: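 Readout is IL-1a level by ELISA, compared bidirectionally with DMSO as baseline. Cells: human keratinocytes co-cultured with foreskin fibroblasts, harvested 24 h post-dose.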

Read-out in assay [2]: TIMP metallopeptidase inhibitor 2 (TIMP2), TIMP2 (gene 7077)
Nature of the assay: BSK_KF3CT_TIMP2: BioMAP Diversity Plus: KF3CT Assay for TIMP metallopeptidase inhibitor 2 (TIMP2) Biomarker Activity (AID 2283071). The settings on record: primary human keratinocytes with fibroblasts; actives raise or lower the signal. In short, it runs like this:
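Chemicals were dosed onto human skin primary co-cultures of keratinocytes and foreskin fibroblasts, and TIMP-2 was measured by ELISA after 24 hours. Activity in either direction was fitted relative to DMSO.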

Read-out in assay [3]: Transforming growth factor beta 1 (TGFb1), TGFB1 (gene 7040)
Nature of the assay: BSK_KF3CT_TGFb1: BioMAP Diversity Plus: KF3CT Assay for Transforming growth factor beta 1 (TGFb1) Biomarker Activity (AID 2283072). The settings on record: primary human keratinocytes with fibroblasts; actives raise or lower the signal. Summed up: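 KF3CT co-culture (keratinocytes + fibroblasts), 24 h exposure → TGF-b1 ELISA → bidirectional fit, DMSO = baseline. Parallel SRB total-protein staining (0.1% SRB, 10% TCA fixation, 560 nm) for cytotoxicity.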

Read-out in assay [4]: C-C motif chemokine 2 (Homo sapiens) (UniProt P13500)
The assay can be described thus: BSK_KF3CT_MCP1: BioMAP Diversity Plus: KF3CT Assay for Monocyte Chemoattractant Protein 1 (MCP1/CCL2) Biomarker Activity (AID 2283073). The settings on record: primary human keratinocytes with fibroblasts; actives raise or lower the signal. In short, it runs like this: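 ELISA read-out of MCP-1, 24 h post-dose, in primary human skin keratinocytes co-cultured with fibroblasts. Parallel SRB staining monitors cytotoxicity; changes fitted both directions relative to DMSO.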

Read-out in assay [5]: Matrix Metallopeptidase 9 (MMP9), MMP9 (gene 4318)
Nature of the assay: BSK_KF3CT_MMP9: BioMAP Diversity Plus: KF3CT Assay for Matrix Metallopeptidase 9 (MMP9) Biomarker Activity (AID 2283074).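 For AC50: MMP9 protein level quantified by ELISA in the co-culture.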 The settings on record: primary human keratinocytes with fibroblasts; actives raise or lower the signal. Summed up: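 Values come from bidirectional fitting relative to DMSO of MMP-9 levels, which were measured by ELISA. Measurements were taken 24 h after chemical dosing of a keratinocyte and foreskin fibroblast co-culture.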

Read-out in assay [6]: urokinase plasminogen activator (uPA), PLAU (gene 5328)
The assay can be described thus: BSK_KF3CT_uPA: BioMAP Diversity Plus: KF3CT Assay for urokinase plasminogen activator (uPA) Biomarker Activity (AID 2283075). The settings on record: primary human keratinocytes with fibroblasts; actives raise or lower the signal. In short, it runs like this:
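Values derive from bidirectional fitting against DMSO controls. Keratinocyte/foreskin fibroblast co-cultures received chemical; 24 h later uPA was detected by ELISA, with SRB total-protein staining in parallel wells for overt cytotoxicity.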

Read-out in a further assay: CD40, CD40 (gene 958)
The assay can be described thus: BSK_LPS_CD40: BioMAP Diversity Plus: LPS Assay for CD40 Biomarker Activity (AID 2283076). The settings on record: primary human HUVEC with PBMC; actives raise or lower the signal. In short, it runs like this: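 In the LPS system of human endothelial cells with peripheral blood mononuclear cells, CD40 levels were read by ELISA 24 h post-treatment. Signal changes in either direction were fitted against the DMSO baseline, with parallel SRB protein staining.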

Read-out in assay [7]: E-selectin (Homo sapiens) (UniProt P16581)
The assay can be described thus: BSK_LPS_Eselectin: BioMAP Diversity Plus: LPS Assay for Eselectin Biomarker Activity (AID 2283077). The settings on record: primary human HUVEC with PBMC; actives raise or lower the signal. Summed up:
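E-selectin ELISA on LPS-stimulated endothelial cell/PBMC co-cultures, read 24 h post-treatment; gains and losses fitted against DMSO. Parallel SRB staining (0.1% SRB after 10% TCA fixation, 560 nm) flags overt cytotoxicity.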

Read-out in assay [8]: Interleukin-8 (IL8), CXCL8 (gene 3576)
Nature of the assay: BSK_LPS_IL8: BioMAP Diversity Plus: LPS Assay for Interleukin-8 (IL8) Biomarker Activity (AID 2283078). The settings on record: primary human HUVEC with PBMC; actives raise or lower the signal. In short, it runs like this:
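ELISA read-out of IL-8 after 24 h chemical treatment of LPS-activated endothelial/PBMC human primary co-cultures. Changes either up or down relative to DMSO; overt cytotoxicity checked by sulforhodamine B staining in parallel wells.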

Assay [9] can be described thus: BSK_LPS_SRB: Viability Assessment in the BioMAP Diversity Plus: LPS Assay (AID 2283079).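 Note: total protein by sulforhodamine B absorbance as a cytotoxicity measure; measured one day after compound addition; fitted in both directions against DMSO so loss or gain of signal counts.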 The settings on record: primary human HUVEC with PBMC. Summed up: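 SRB viability endpoint: cells fixed with 10% TCA, stained with 0.1% SRB, read at 560 nm, 24 h post-dose. HUVEC/PBMC co-culture; signal change in either direction scored relative to DMSO.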

Values joined by “and” are separate entries in the source; they are usually repeats but may differ in a detail not shown here. Equal entries are not always repeated. Where a structure was tested more than once in an assay, its records may differ in their call. Active and inactive are the calls of the source. Rule for the calls: active = hit-call score of the fitted dose curve at least 0.9, where 1 is the maximum; inactive = score below 0.9.

Chain of E-selectin (Homo sapiens) (P16581 whole entry, looked up): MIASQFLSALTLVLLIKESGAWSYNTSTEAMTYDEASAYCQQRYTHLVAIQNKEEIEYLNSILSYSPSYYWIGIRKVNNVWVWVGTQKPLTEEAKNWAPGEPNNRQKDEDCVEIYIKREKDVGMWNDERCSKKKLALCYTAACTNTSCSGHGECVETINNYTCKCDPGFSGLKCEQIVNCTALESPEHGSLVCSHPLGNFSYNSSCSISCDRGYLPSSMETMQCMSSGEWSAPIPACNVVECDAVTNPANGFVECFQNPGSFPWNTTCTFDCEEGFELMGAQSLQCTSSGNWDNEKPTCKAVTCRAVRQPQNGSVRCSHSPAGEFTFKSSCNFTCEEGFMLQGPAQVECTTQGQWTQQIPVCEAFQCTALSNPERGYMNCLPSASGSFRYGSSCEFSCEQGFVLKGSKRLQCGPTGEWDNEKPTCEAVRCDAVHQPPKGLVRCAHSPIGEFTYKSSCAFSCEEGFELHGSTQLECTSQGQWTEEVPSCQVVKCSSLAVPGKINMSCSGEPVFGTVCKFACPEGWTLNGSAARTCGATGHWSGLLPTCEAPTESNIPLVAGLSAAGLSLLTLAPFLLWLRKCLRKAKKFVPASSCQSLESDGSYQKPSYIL

Regarding `CC1=C(C(=O)Nc2ccccc2)SCCO1`, the result in assay [1], in assay [2], in assay [3], in assay [4], in assay [5] and in [6] was inactive. Besides, the outcome with CD40, CD40 (gene 958) was “inactive”; in assay [7], “inactive”; in assay [8], “inactive”; in [9], “inactive”.
The term AC50 denotes the concentration at which the activity in the assay is half-maximal. Regarding `COC(=O)C(C)Oc1ccc(Oc2ccc(Cl)cc2Cl)cc1` (stereo not given), the AC50 was 5.15 µM (active) in assay [1]; 20 µM (active) in [5]; 21.1 µM (active) and 31.6 µM (active) in assay [6]; 29.2 µM (active) and 34.7 µM (active) in the assay with CD40, CD40 (gene 958). The result in assay [1], in assay [2], in assay [3], in assay [4], in assay [5] and in assay [6] was inactive. Besides, the outcome in the assay with CD40, CD40 (gene 958) is “inactive”; in assay [7], “inactive”; in assay [9], “inactive”.
For the molecule `O=C(Nc1ccccc1)Nc1ccnc(Cl)c1`, the outcome in assay [1], in [2], in assay [3], in assay [4], in [5] and in assay [6] was inactive. Also, the outcome with CD40, CD40 (gene 958) is “inactive”; in assay [7] it was “inactive”; in assay [9], “inactive”. Also, the AC50 in [8] is 15 µM (active).
With `Oc1ccccc1-c1ccccc1`, the outcome in [1], in [2], in assay [3], in [4], in assay [5] and in assay [6] was inactive. Besides, the outcome with CD40, CD40 (gene 958) was “inactive”; in assay [7], “inactive”; in [8] it was “inactive”; in [9] it was “inactive”.
Consider `CCCN(CCC)c1c([N+](=O)[O-])cc(S(N)(=O)=O)cc1[N+](=O)[O-]`, for which the result in assay [1], in assay [2], in [3], in assay [5], in [6] and in [7] was inactive. The AC50 in [2] is 34.6 µM (active); in assay [3] it was 34.4 µM (active); in assay [5], 32.8 µM (active); in the assay with CD40, CD40 (gene 958), 33.6 µM (active) [middle of 4 runs]; in assay [7], 36.9 µM (active) and 32.6 µM (active) and 36.7 µM (active); in [9] it was 31.8 µM (active) [middle of 4 runs].
With `COc1nc(NC(C)C)nc(NC(C)C)n1`, the outcome in assay [1], in [2], in assay [3], in assay [4], in assay [5] and in assay [6] was inactive. Also, the outcome was “inactive” in the assay with CD40, CD40 (gene 958); “inactive” in assay [7]; “inactive” in [9].
Regarding `C=CCC1=C(C)C(OC(=O)C2C(C=C(C)C)C2(C)C)CC1=O` (stereo not given), the AC50 is 34.3 µM (active) and 38.6 µM (active) in assay [1]; 31.1 µM (active) and 32.9 µM (active) and 26.7 µM (active) in assay [2]; 26.6 µM (active) and 33.3 µM (active) and 21 µM (active) in assay [3]; 33.6 µM (active) and 36.4 µM (active) and 28.4 µM (active) in assay [4]; 33.6 µM (active) [middle of 4 runs] in assay [5]; 33.8 µM (active) and 33.3 µM (active) in assay [6]. In addition, the AC50 with CD40, CD40 (gene 958) is 24.2 µM (active) and 21 µM (active) and 27.6 µM (active); in assay [7] it was 31.5 µM (active) and 33.3 µM (active) and 33.1 µM (active); in assay [9], 33.1 µM (active) [middle of 4 runs]. In addition, the outcome in assay [1] was “inactive”; in assay [2], “inactive”; in assay [3], “inactive”; in assay [4], “inactive”; in assay [6], “inactive”; with CD40, CD40 (gene 958), “inactive”. In addition, the result in [7] was inactive.
With `CCON=C(CC)C1=C(O)CC(c2c(C)cc(C)cc2C)CC1=O` (stereo not given), the outcome in assay [1], in assay [2], in assay [3], in assay [4], in assay [5] and in [6] was inactive. The outcome is “inactive” with CD40, CD40 (gene 958); “inactive” in [7]; “inactive” in assay [8]; “inactive” in [9].
Consider `N#Cc1nn(-c2c(Cl)cc(C(F)(F)F)cc2Cl)c(N)c1S(=O)C(F)(F)F` (stereo not given), for which the result in assay [1], in assay [2], in assay [3], in assay [4], in assay [5] and in assay [6] was inactive. The AC50 with CD40, CD40 (gene 958) is 14.9 µM (active); in assay [7], 36.8 µM (active); in assay [8], 23.4 µM (active); in assay [9] it was 31.4 µM (active).
With `CC(C)(C)c1ccc(CSc2cnn(C(C)(C)C)c(=O)c2Cl)cc1`, the AC50 in assay [1] was 6.93 µM (active); in assay [2] it was 22.9 µM (active); in assay [4], 20 µM (active); in assay [5] it was 18.6 µM (active); in [6], 4.28 µM (active); in the assay with CD40, CD40 (gene 958) it was 8.25 µM (active). Further, the concentration at half-maximal activity (AC50) is 3.16 µM (active) in assay [8] and 7.73 µM (active) in assay [9]. The result in assay [3] and in assay [7] was inactive.
For the molecule `CCCCC(CC)COC(=O)c1ccccc1C(=O)OCC(CC)CCCC` (stereo not given), the result in [1], in assay [2], in assay [3], in assay [4], in [5] and in [6] was inactive. For the same molecule, the outcome with CD40, CD40 (gene 958) was “inactive”; in [7], “inactive”. Besides, the values for the AC50 in assay [8] and in assay [9] were 3.22 µM (active) and 4.97 µM (active), respectively.
For `COC(=O)C=C(C)OP(=O)(OC)OC`, the outcome in [1], in [2], in [3], in assay [4], in assay [5] and in [6] was inactive. The outcome with CD40, CD40 (gene 958) was “inactive”; in assay [7], “inactive”; in [8], “inactive”; in assay [9] it was “inactive”.
